Values joined by “and” are separate entries in the source; they are usually repeats but may differ in a detail not shown here. Equal values may be shown once. Results filed as inconclusive are left out. Active and inactive are the calls of the source. Unless noted, calls follow the shape of the dose curve; as a rule, active = well fitted curve in the direction sought with a large enough effect; inconclusive = small, poorly fitted or top-dose-only effect, or another doubt; inactive = no such curve, though single readings can be large; an effect the other way counts as inactive or inconclusive.

For assay [1], the target named is Cytochrome P450 3A4 (Homo sapiens) (UniProt P08684). Put plainly: qHTS Assay for Inhibitors and Substrates of Cytochrome P450 3A4 (AID 884). Also: nearly all actives have a fitted effect of over 50% in size. Also: potency is read from the fitted curve at half-maximal effect. As to activity change, negative = inhibition: % is scaled to controls: 0 for no effect and ±100 for the full control effect. The method, boiled down:
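20 nM human CYP3A4 with 25 uM Luciferin-PPXE (at KM) in 200 mM KPO4, preincubated 10 min with compound; NADPH regeneration started a 60 min RT reaction. Luciferin detected by luminescence, normalized to 57 uM ketoconazole as full inhibition.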

Assay [2] can be described thus: Confirmation and Secondary Assay for Modulators of Hemoglobin Beta Chain Splicing at IVS2 654 locus (AID 910).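 Also: HeLa cells stably carrying EGFP split by mutant beta-globin IVS2-654 intron; % of control where 0% means no effect.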 The method, boiled down:
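HeLa cells stably expressing EGFP interrupted by β-globin IVS2-654 intron, seeded overnight in Opti-MEM/2% FCS, then treated 2 days at 37 °C. Restored splicing read as total peak GFP intensity per well by laser scanning cytometry (488 nm excitation, 500–520 nm emission); 500 nM antisense PNA as control.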

Assay [3] can be described thus: Confirmation and Secondary Assay for Modulators of Hemoglobin Beta Chain Splicing at IVS2 705 locus (AID 930).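 Also: HeLa cells stably expressing the EGFP-705 splicing reporter; GFP fluorescence per well restored by corrected splicing of the IVS2-705 intron in EGFP; % of control where 0% means no effect.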 The method, boiled down: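 Stable HeLa line with EGFP disrupted by mutant beta-globin intron 2 (705). Overnight attachment, then 2 days of compound at 37C, 5% CO2. Signal: peak GFP intensity summed over objects 5-250 µm.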
Assay [4] can be described thus: qHTS Assay for Lipid Storage Modulators (AID 1519; calls by dose curve; as to activity change, negative = inhibition: % is scaled to controls: 0 for no effect and ±100 for the full control effect). To be noted: Drosophila S3 cells, BODIPY lipid droplet/cell ratio, laser cytometry, cells loaded with oleic acid; for activity change, negative = inhibition: at 57.5 µM (top of the series). Put shortly: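 Cells seeded at 5,000 per well were treated with compounds over a concentration series and loaded with oleic acid (400 uM, as added). Lipid droplet fluorescence (488 nm excitation, 500-530 nm channel) was read by laser-scanning cytometry and normalized to 20 uM Triacsin C.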

The target of assay [5] is Cytochrome P450 3A4 (Homo sapiens) (UniProt P08684). Briefly: qHTS Assay for Activators of Cytochrome P450 3A4 (AID 885). Also: nearly all actives have a fitted effect of over 65% in size. Put shortly: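 Signal was normalized against complete inhibition by 57 uM ketoconazole. The reaction used 20nM CYP3A4 with 25uM Luciferin-PPXE, 10-min compound preincubation and a 60-min NADPH-supported step at RT.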
Where [6] appears, read: measured here: cell count channel max response.
The mark [7] stands for this setting: measured here: lipid channel max response.

Sequence of Cytochrome P450 3A4 (Homo sapiens) (P08684 whole entry, looked up): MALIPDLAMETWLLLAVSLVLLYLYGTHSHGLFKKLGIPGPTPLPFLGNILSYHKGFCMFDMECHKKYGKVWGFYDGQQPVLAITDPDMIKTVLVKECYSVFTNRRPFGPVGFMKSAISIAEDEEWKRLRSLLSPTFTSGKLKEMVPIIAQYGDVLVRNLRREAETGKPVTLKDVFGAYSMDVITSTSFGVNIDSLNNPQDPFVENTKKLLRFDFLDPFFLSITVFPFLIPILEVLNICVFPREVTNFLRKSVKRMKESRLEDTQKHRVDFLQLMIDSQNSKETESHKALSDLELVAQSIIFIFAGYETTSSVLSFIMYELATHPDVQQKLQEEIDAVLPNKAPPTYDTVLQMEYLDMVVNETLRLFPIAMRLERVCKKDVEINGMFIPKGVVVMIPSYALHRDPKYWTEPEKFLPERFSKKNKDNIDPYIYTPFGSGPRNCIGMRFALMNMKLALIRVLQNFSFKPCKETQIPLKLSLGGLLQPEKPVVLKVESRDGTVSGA

`CC(=O)OC1CC[C@@]2(C)C3CC[C@]4(C)C(=O)CCC4C3CC[C@H]2C1` (stereo not given in full): the Potency result in assay [1], in assay [2] and in assay [3] was “inactive” throughout. Besides, the activity change, negative = inhibition in assay [4] was -0.903% (inactive). Further, the max response is -8.94% in assay [4] (setting [6]) and -14.8% in assay [4] (setting [7]).
In the case of `CC1(C)N([O-])[N+](=O)C1(C)Br` (stereo not given), the Potency entry in assay [1] and in assay [3] was “inactive” each time. Also, the activity change, negative = inhibition in assay [4] was 1.13% (inactive). The max response in assay [4] (setting [6]) is -4.64%; in assay [4] (setting [7]) it was -5.74%.
Turning to `O=c1ccc2cc(O[C@H]3OC(CO)C(O)C(O)C3O)c(O)cc2o1` (stereo not given in full), the Potency entry in assay [3] is “inactive”. Also, the activity change, negative = inhibition in assay [4] was 5.45% (inactive) and 5.34% (inactive). Besides, the max response was 5.76% and 15.4% in assay [4] (setting [6]); 15.3% and 32.6% in assay [4] (setting [7]).
Regarding `CC1=C2CCC3C4CCC(=O)[C@@]4(C)CCC3[C@]2(C)CCC1=O` (stereo not given in full), the Potency in assay [1] was 5.01 µM (active). The Potency result in assay [5], in assay [2] and in assay [3] was “inactive” throughout. Also, in assay [4], the activity change, negative = inhibition was 7.19% (inactive). Further, the results for the max response in assay [4] (setting [6]) and in assay [4] (setting [7]) were 5.35% and 8.56%, respectively.
In the case of `O=C(CC[N+](=O)[O-])OCC1OC(O)C(OC(=O)CC[N+](=O)[O-])[C@@H](OC(=O)CC[N+](=O)[O-])C1OC(=O)CC[N+](=O)[O-]` (stereo not given in full), the Potency entry in assay [1], in assay [2] and in assay [3] was “inactive” throughout. Also, in assay [4], the activity change, negative = inhibition is 3.27% (inactive). In addition, the figures for the max response in assay [4] (setting [6]) and in assay [4] (setting [7]) were 13% and 17.5%, respectively.
Turning to `S=C=NCc1ccccc1`, in assay [1], the Potency is 25.1 µM (active). Besides, the Potency result in assay [5], in assay [2] and in assay [3] was “inactive” throughout. The activity change, negative = inhibition in assay [4] is 4.36% (inactive). In addition, the figures for the max response in assay [4] (setting [6]) and in assay [4] (setting [7]) were -6.33% and 0.435%, respectively.
For `CNC(=O)Oc1cccc2c1OC(C)(C)C2`, the Potency entry in assay [2] and in assay [3] was “inactive” each time. The activity change, negative = inhibition in assay [4] is 4.9% (inactive). For the same molecule, the max response came out at 5.85% in assay [4] (setting [6]) and 6.59% in assay [4] (setting [7]).
For `CC(=O)OC1CC2C(C)(C)C(O)C=C[C@@]2(C)C2CC[C@]3(C)C(=CC(=O)OC3c3ccoc3)[C@]12C` (stereo not given in full), the Potency entry in assay [5], in assay [2] and in assay [3] was “inactive” each time. In addition, the activity change, negative = inhibition in assay [4] is 6.31% (inactive). In addition, the max response in assay [4] (setting [6]) was -2.89%; in assay [4] (setting [7]), 6.06%.
`C[C@@]12CCC3C(CCC4=CC(=O)CC[C@]43C)C1CCC2O` (stereo not given in full): the Potency result in assay [2] and in assay [3] was “inactive” throughout. Moreover, the activity change, negative = inhibition in assay [4] is -1.38% (inactive). Moreover, the results for the max response in assay [4] (setting [6]) and in assay [4] (setting [7]) were 0.874% and 1.24%, respectively.
Take `CCC(CO)NC(=O)C1C=C2c3cccc4[nH]cc(c34)CC2N(C)C1` (stereo not given): the Potency entry in assay [3] was “inactive”. Besides, the activity change, negative = inhibition in assay [4] is 10.6% (inactive). In addition, the values for the max response in assay [4] (setting [6]) and in assay [4] (setting [7]) were 3.07% and 18.5%, respectively.

The values above are taken from PubChem BioAssay (NCATS).
